Sm TGR inh = S. mansoni TGR enzyme inhibition | Potency, µM (series often up to 114 µM), for inactives: top-dose activity change, negative = inhibition, hits mostly inhibitors | purified TGR, DTNB reduction, TNB absorbance 405 nm | 3% of 360,000 active; also: potency is read from the fitted curve at half-maximal effect; nearly all actives have a fitted effect of over 60% in size
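Kinetic colorimetric format: TGR-catalysed, NADPH-driven DTNB reduction monitored via TNB absorbance. Enzyme dispensed at 20 nM; compound exposure 15 min at room temperature before reaction start.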
FMDV antiviral = blocks foot and mouth disease virus; FMDV antiviral cell-based qHTS; 1.2% of 410,000 active; Potency, µM (top dose mostly 57.9 µM), for inactives: top-dose activity change, negative = inhibition, most hits filed as inhibitors; calls by dose curve; tested in HEK293T cells; also: read-out not given here; potency is read from the fitted curve at half-maximal effect; nearly all actives have a fitted effect of over 45% in size
VACV mCherry inh = inhibitors of vaccinia virus infection (mCherry reporter signal); Vaccinia virus mCherry reporter infection, fluorescence; Potency, µM (titrated, usually from 36.5 µM), inactives show at the top dose activity change, negative = inhibition, actives largely listed as inhibitors; 0.63% of 310,000 active; calls by dose curve; tested in A549 cells; also: potency is read from the fitted curve at half-maximal effect; nearly all actives have a fitted effect of over 35% in size
HCV inh = HCV inhibition; Huh7.5.1 HCVcc-Cre infection, luciferase reporter, 44 h; Potency, µM (highest dose often 41.8 µM), for the others: at the highest dose activity change, negative = inhibition, usual class: inhibitors; 3.4% of 340,000 active; AID 651820; also: potency is read from the fitted curve at half-maximal effect
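Cells seeded at 1,000/well and cultured 4 h, then compounds added followed by HCVcc-Cre virus (~0.5 moi). After 44 h further culture, luciferase substrate was added, plates held 15 min at room temperature, and luminescence read for 15 sec.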
HCMV antiviral = human cytomegalovirus inhibition. HFF cells, HCMV-luciferase reporter, 72 h; hits give low values. activity change, negative = inhibition, % at 57.5 µM. 4.5% of 410,000 active. AID 1259415; in the data active = activity change below about -60%; inconclusive = no clear call, values can overlap the other calls; inactive = above about -39%
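Luciferase read-out from HCMV-luciferase-infected HFFs (MOI 1 PFU/cell) 72 h post infection at 37C; compounds added after 16 h cell attachment; activity normalized between buffer-only basal and Salinomycin (10uM) inhibitor controls.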
Vaccinia Venus = inhibitors of vaccinia virus (Venus reporter); Vaccinia virus Venus reporter expression, fluorescence; Potency, µM (highest dose often 36.5 µM), inactives show at the top dose activity change, negative = inhibition, usual class: inhibitors; 0.46% of 330,000 active; AID 720580; calls by dose curve; tested in A549 cells; also: potency is read from the fitted curve at half-maximal effect; nearly all actives have a fitted effect of over 30% in size
Numbers without * were called inactive; i = inactive; ? = inconclusive; . = no result given; ! = not active in a repeat; [ ] = dose if it differs, or a comment. Hits are enriched below; roughly 9.3% of the tested compounds scored in any of these assays. Unless noted, calls follow the shape of the dose curve; as a rule, active = well fitted curve in the direction sought with a large enough effect; inconclusive = small, poorly fitted or top-dose-only effect, or another doubt; inactive = no such curve, though single readings can be large; an effect the other way counts as inactive or inconclusive. % is scaled to controls: 0 for no effect and ±100 for the full control effect.

SMILES | Sm TGR inh | FMDV antiviral | VACV mCherry inh | HCV inh | HCMV antiviral | Vaccinia Venus
O=C1c2[nH]nc(-c3ccccc3O)c2C(c2cccc(Br)c2)N1Cc1ccncc1 (configuration not stated) | 9% | 10% | ? | . | -82* | ?
O=C(O)CCCN1C(=O)/C(=C\C(Cl)=C\c2ccccc2)SC1=S | -13% | ? | . | ? | -99* | .
NC(=O)c1cc2ccncc2c2ccccc12 | -14% | -16% | -20% | -13% | -99* | ?
O=C(Nc1ccc(Cl)cc1)c1cc2c(cc1O)[nH]c1ccccc12 | -8% | ? | ? | ? | -81* | ?
CCN(CC)CCn1c(=N)n(CCOc2ccccc2Cl)c2ccccc21 | 1% | ? | ? | . | -99* | ?
CCOC(=O)CCn1c2nc(C)cc(C)c2c(=O)n1-c1ccccc1 | -2% | 6% | -19% | 3% | 57 | -4%
Cc1nc(-c2ccc(F)cc2)sc1CCNC(=O)c1ccc(OC(C)C)cc1 | -2% | -17% | -8% | . | -21 | -16%
COc1cc2[nH]c(=O)n(Cc3ccc(C(=O)N4CCC(N5CCCCC5)CC4)cc3)c(=O)c2cc1OC | -17% | -9% | -9% | -7% | . | -4%
O=C1CSC(=S)N1c1cccc(F)c1 | 10% | ? | . | -15% | 95 | .
Cc1ccc(S(=O)(=O)N(C)c2ccc(OCC(=O)N3CCCC(C(F)(F)F)C3)cc2)cc1 (configuration not stated) | 4% | -24% | -5% | ? | -12 | -16%
COc1cc(OC)cc(C(=O)N2CCN(C(=O)c3cccc(F)c3)CC2)c1 | -4% | 3% | -13% | 12% | -12 | -9%
CN1C(=O)C(=Cc2coc3ccccc3c2=O)C(=O)N(C)C1=O | 10µM* | -9% | . | 17% | 14 | .
CSc1nc2nc3c(cc2c(=O)n1-c1ccccc1C)CCCC3 | -4% | ? | 10% | ? | -91* | -18%
COc1ccc(Nc2cc(C(=O)NCCCN(C)Cc3ccccc3)c3ccccc3n2)c(OC)c1 | -9% | -16% | -15% | . | -26 | -6%
CC(=NNc1cc(C)c2cc(C)ccc2n1)c1ccccn1 | . | . | . | . | -100* | .
O=C(c1ncn[nH]1)N1CCN(c2nc(-c3ccccc3)cs2)CC1 | -16% | 12% | i | -22% | -24 | -12%
Cc1cccc(C(=O)NCC(c2ccco2)S(=O)(=O)c2cccs2)c1 (configuration not stated) | 7.1µM* | -4% | -12% | . | 7 | -10%
Cc1cccc(CS(=O)(=O)c2ncc(Cl)c(C(=O)Nc3nc4ccc(F)cc4s3)n2)c1 | -28% | 16µM* | ? | . | -60* | ?
CCC1CCCCN1CCCNC(=O)CCNC(=O)Cn1cnc2ccccc2c1=O (configuration not stated) | 1% | 1% | i | 14% | -18 | -10%
COCCNc1ccc(-c2nc(-c3ccncc3)no2)cc1[N+](=O)[O-] | 9% | 37% | -3% | . | 19 | -3%
COCc1cc(=O)n2[nH]c(C)c(-c3ccc(Cl)cc3)c2n1 | . | ? | 10µM* | . | -14 | ?
COc1ccc(CCNC(=O)CN(c2cc(OC)ccc2OC)S(=O)(=O)c2ccccc2)cc1 | 0% | -7% | -3% | -1% | 55 | -2%
COc1ccc2[nH]c3c(c2c1)[C@@H]1CCN2C(=O)CCC[C@H](C3)[C@H]12 | -5% | 1% | -8% | 2% | -61* | -4%
Clc1ccc2c(N/N=C/c3ccccc3Br)ccnc2c1 | -3% | 0% | -21% | ? | -64* | -13%
COc1ccc(C)cc1NC(=O)CCCN1C(=O)C2CC=CCC2C1=O (configuration not stated) | 3% | -26% | i | 12% | 9 | -5%
SMILES | Sm TGR inh | FMDV antiviral | VACV mCherry inh | HCV inh | HCMV antiviral | Vaccinia Venus
CC1CCCCN1C(=O)CN1C(=O)NC2(CCCCC2C)C1=O (configuration not stated) | -5% | 6% | -2% | 8% | 32 | -12%
O=C(CCCC(=O)NCC1CCCO1)NCC1CCCO1 (configuration not stated) | -29% | 7% | i | 1% | 38 | -18%
O=C(O)c1ccccc1-n1ncc2c1/C(=C/c1ccc(Cl)cc1)CC2 | 14µM* | . | . | . | -19 | .
O=C(O)c1ccc(S(=O)(=O)c2ccccc2C(=O)O)c([N+](=O)[O-])c1 | 6% | -4% | i | 13% | -32 | 2%
CCN(CC)c1ccc(S(=O)(=O)N2CCOCC2)cc1NC(=O)CSc1nncs1 | 1% | 8% | -12% | -1% | . | -7%
CCc1ccc2oc(C(=O)NCc3ccncc3)c(C)c2c1 | -6% | -10% | . | 11µM* | ? | .
O=C1C(F)=CC(COC(c2ccccc2)(c2ccccc2)c2ccccc2)OC1n1cc(F)c(=O)[nH]c1=O (configuration not stated) | . | 3.2µM* | 10µM* | ? | -99* | ?
CCC(C)(C)c1ccc(Oc2cccc(C(=O)O)c2)cc1 | 4% | 38% | -5% | 13% | 88 | 4%
COCCCNC(=S)N1CCN(c2nc(-c3ccc(Cl)cc3)cs2)CC1 | . | ? | ? | . | -92* | ?
CCC(=O)Nc1cccc(C(=O)c2ccccc2)c1 | -2% | . | -29% | -2% | -18 | -19%
O=C(OCc1cccc(F)c1)c1ccc2c(=O)n3c(nc2c1)CCC3 | 4% | -5% | 5% | ? | 0 | -8%
CC1CCCCN1CCn1c(=S)[nH]c2ncccc2c1=O (configuration not stated) | 0% | -7% | . | 8% | -2 | .
O=S(=O)(NCc1cccnc1)c1cccn1-c1ncc(C(F)(F)F)cc1Cl | . | -25% | -8% | ? | -61* | -14%
COc1cc(C(=O)NCC(c2ccco2)S(=O)(=O)c2cccs2)cc(OC)c1OC (configuration not stated) | 8.9µM* | -24% | -12% | . | 11 | -7%
O=C(NCCc1cccs1)c1ccc(CS(=O)Cc2ccc(Cl)cc2)o1 (configuration not stated) | 45µM* | 8% | . | -19% | -24 | .
Cc1cc(=O)[nH]c2[nH][nH]c(=O)c12 | . | -17% | -14% | 35% | 15 | -11%
COCCNC(=O)CN1C(=O)C(C)N=C(c2ccccc2)c2cc(Cl)ccc21 (configuration not stated) | -12% | -11% | i | -24% | -5 | -11%
Cc1ccccc1Nc1nnc(-c2ccc(C)c(S(=O)(=O)N3CCCCC3)c2)c2ccccc12 | 1% | 0% | ? | . | -63* | -12%
O=C(CSc1ccc(-c2cccnc2)nn1)Nc1ccc(Br)cc1 | -23% | ? | ? | 13µM* | ? | ?
CCOC(=O)c1c(/N=C/c2c(O)n(-c3ccccc3F)c(=S)[nH]c2=O)sc2c1CCCC2 | 11µM* | 0% | . | ? | -6 | 4%

Screening data from PubChem BioAssay.
